Results taken from PubChem BioAssay AID781 (Emory University Molecular Libraries Screening Center, 2007).
The campaign covered roughly 220,000 compounds. About 1,600 (0.73%) were called active. The full list was thinned out, with actives kept by preference. Unmarked numbers belong to inactive results.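 Rule for the calls: active = inhibition above about 70% (limit read from the data); inactive = the rest.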

The compounds below were run against 14-3-3 protein zeta/delta (Bos taurus) (UniProt P63103) (assay: inhibitors of 14-3-3 zeta/Bad binding, primary screen, biochemical, TR-FRET, bovine 14-3-3 zeta (AID 781;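 note: 0% = full 14-3-3 plus peptide FRET controls and 100% = background without 14-3-3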)). Conditions: TR-FRET 14-3-3zeta/Dy647-pBad peptide displacement, 1 h; at 21.7 µM; active compounds read high.
Sequence of 14-3-3 protein zeta/delta (Bos taurus) (P63103 whole entry, looked up): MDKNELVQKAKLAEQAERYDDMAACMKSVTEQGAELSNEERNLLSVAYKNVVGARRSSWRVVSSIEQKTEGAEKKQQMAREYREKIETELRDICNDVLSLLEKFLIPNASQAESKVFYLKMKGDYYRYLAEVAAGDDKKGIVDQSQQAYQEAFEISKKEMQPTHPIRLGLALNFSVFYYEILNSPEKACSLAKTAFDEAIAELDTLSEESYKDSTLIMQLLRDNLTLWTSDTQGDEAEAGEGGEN

SMILES | inhibition
CN(C)N=Nc1ccc2nc[nH]c2c1 | -55.4%
Cc1cccc(C(=O)Nc2ccc(C(=O)/C=C/c3cccs3)cc2)c1 | 14.9%
O=C(N/N=C/c1ccccn1)c1cccnc1 | -10.3%
CS(=O)(=O)c1ccc2nc(NC(=O)CN3CCCCCC3)sc2c1 | 66.8%
O=c1c(-c2ccccc2)coc2cc(O)ccc12 | 4.45%
CC(=O)Nc1ccc(S(=O)(=O)Nc2nccc(/C=C/c3ccccc3F)n2)cc1 | -3.98%
COc1cccc(NC(=O)c2ccc3c(SCC(=O)O)c4c(nc3c2)CCCC4)c1 | -11.6%
COc1cc(C(=O)N(Cc2ccc(N(C)C)cc2)C2CCS(=O)(=O)C2)cc(OC)c1OC (stereo not given) | 94.9% (active)
Nc1ccc2nc3c(=O)[nH]c(=S)[nH]c3nc2c1 | 83.5% (active)
Cc1csc(NC(=O)CN2CCCCCC2)n1 | 79.5% (active)
Cc1[nH]nc(SCC(=O)NCC(C)C)c1[N+](=O)[O-] | 94% (active)
CCOc1ccc(N=C2NC(=O)S/C2=C\c2ccc(O)cc2)cc1 | 70.4% [fluorescence artefact?] (active)
O=C(CN1CCN(C2CCCCC2)CC1)Nc1ccccc1N1CCCCC1 | 72.6% (active)
CCOC(=O)c1cc2c(=O)n3ccccc3nc2n(CC(C)C)c1=NC(=O)c1c(-c2c(F)cccc2Cl)noc1C | -8.06%
CN1c2ccccc2-c2nc3ccccc3n2C1c1ccco1 (stereo not given) | -9.91%
CCOC(=O)N1CCN(CC(=O)n2c(C)c(C)c3ccccc32)CC1 | 71.6% (active)
O=C(N/N=C/c1ccco1)c1csc2c1CCCC2 | -2.18%
COC(=O)c1cc(NC(=O)CN2CCN(C(C)=O)CC2)cc(C(=O)OC)c1 | -3.76%
Cc1nc2nc(SCC(=O)c3ccccc3)[nH]c2cc1Br | -3%
CSc1n[nH]c(=S)n1N | -10%
COc1cc(CN2CC(C)CC(C)C2)cc([N+](=O)[O-])c1O (stereo not given) | -15.1%
CC1CCC2(CC1)NC(=O)N(CC(=O)c1cccn1C)C2=O (stereo not given) | 73.9% (active)
CC(C)Cn1c(N)c(C(=O)NCc2cccs2)c2nc3ccccc3nc21 | 6.16%
COCc1cc(C)nc2sc3c(=O)n(-c4cccc5ccccc45)nnc3c12 | 5.95%
c1ccc(COc2ccccc2CNCc2cccnc2)cc1 | 77.2% (active)

SMILES | inhibition
Fc1ccccc1/C=N/n1c(-c2cccnc2)n[nH]c1=S | 0.38%
Cc1nnc(SCCCCSc2nnc(C)c(=O)[nH]2)[nH]c1=O | -6.9%
Cc1cccc(NC(=S)NCCc2ccc(F)cc2)c1C | 1.39%
N#Cc1ccc(C(c2nnnn2CCc2ccccc2)N2CCCCCC2)cc1 (stereo not given) | 4.83%
O=C(NCC(c1cccs1)N1CCOCC1)c1cc(-c2ccccn2)nc2ccccc12 (stereo not given) | 1.32%
Oc1ccccc1N1CCN(c2ncnc3sc(-c4ccccc4)cc23)CC1 | -3.44%
COc1ccc(-c2nc3n(c2Br)CCC3)cc1 | 73.6% (active)
O=C(N/N=C/c1ccc(OCc2ccccc2)cc1)c1ccc(O)cc1 | -9.63%
COc1ccc(C)cc1S(=O)(=O)Nc1cccc(Cl)c1Cl | -10%
CC(=O)NNC1=Nc2ccccc2N(C)C(C)C1 (stereo not given) | -5.76%
COc1ccccc1CNC(=O)C1CCN(c2nc3ccccc3o2)CC1 | -3.16%
CC1(C)OC(=O)C(=CNC(CO)C(=O)O)C(=O)O1 (stereo not given) | 12.2%
Cc1ccc(C(C)NC(=O)Cn2nc(C)c([N+](=O)[O-])c2C)cc1 (stereo not given) | 5.36%
O=C(Nc1ccc([N+](=O)[O-])cc1)C1(c2ccccc2)CCOCC1 | -1.28%
CC(=O)Nc1ccc(/C=N/Nc2ccc(C(=O)c3c(C)cc4ccccn34)cc2[N+](=O)[O-])cc1 | 84.9% (active)
COC(=O)c1sc(SC)c(S(=O)(=O)C(C)C)c1N/N=C(\C#N)S(=O)(=O)c1ccccn1 | -11.7%
O=[N+]([O-])c1cccc(/C([O-])=C(/C(=S)Nc2ccccc2F)[n+]2ccccc2)c1 | -7.84%
COC(=O)Cc1nc2ccccc2[nH]1 | 78.5% (active)
C/C(N)=C(/C#N)C(=O)COC(=O)c1cc(-c2ccccc2)nc2ccc(Br)cc12 | -9.11%
O=C(Nc1ccncc1)c1cc(-c2ccccn2)nc2ccc(Br)cc12 | 44.9%
CN(CC(O)COc1ccc(S(=O)(=O)N2CCOCC2)cc1Cl)C1CCCCC1 (stereo not given) | -11.1%
CC(C)C(=O)NCc1cc(-c2ccc(Cl)cc2)no1 | 9.14%
Cc1c(C)c(C)c2[nH]c(=S)[nH]c2c1C | -0.36%
S=c1[nH]nc(-c2cc(-c3ccccc3)n[nH]2)n1/N=C/c1c2ccccc2cc2ccccc12 | 77.8% (active)
CC1CCN(C(=S)NC2CC3CCC2C3)CC1 (stereo not given) | -3%

SMILES | inhibition
CN(C)C(=O)c1coc2nc3ccccc3nc12 | 1.09%
Cc1cc(NC(=O)OC(C)C)ccc1-c1ccc(NC(=O)OC(C)C)cc1C | 12%
NC1=NC(=O)S/C1=C\c1ccc(O)cc1 | -5.85%
CN(C)CCCNC(=S)NCc1ccc(Cl)cc1 | -10.2%
Cc1cc([N+](=O)[O-])nn1CCCC(=O)Nc1cccnc1Cl | -8.44%
CCOCN(C(=O)Cn1c(C(C)O)nc2ccccc21)c1c(C)cccc1CC (stereo not given) | -12.3%
CC(=O)Nc1ccc(OCC(=O)NCc2ccc(C)cc2)cc1 | -8.65%
Cc1ccc(Nc2ccc(C(N)=O)cc2[N+](=O)[O-])cc1 | 0.31%
O=S(=O)(NCC1CCCO1)c1ccc2ccccc2c1 (stereo not given) | 2.47%
Cc1ccccc1NC(=O)CNc1ccccc1N1CCCCC1 | -11.4%
CC(CN1CCOCC1)c1ccccc1 (stereo not given) | 71.2% (active)
COc1cccc(CN(C)CC(=O)Nc2sc3c(c2C#N)CCC3)c1 | -5.48%
COc1ccccc1NC(=O)CSc1nc2sc(C)c(C)c2c(=O)n1Cc1ccco1 | -6.57%
NC(=O)c1c(NC(=O)CSc2nnc(-c3ccco3)n2N)sc2c1CCCC2 | -2.7%
COc1ccccc1CNC(=O)C1CCN(S(C)(=O)=O)CC1 | 74% (active)
COc1cccc(OC)c1OCCN1CCN(C(=O)c2ccco2)CC1 | 24.8%
CCCCN(C)C(=O)c1ccc2c(c1)N(CC)C(=O)c1ccccc1S2(=O)=O | 75.6% (active)
COC(=O)c1c(NC(=O)c2c(Cl)cnn2C)sc(C)c1C | -11.9%
Cn1nnnc1SCc1cc(=O)[nH]c2ccccc12 | 8.32%
O=C(NC(=S)N1CCN(Cc2ccccc2)CC1)c1ccccc1 | -19.4%
CC1CCC2(CC1)NC(=O)N(Cc1nnc(-c3cccs3)o1)C2=O (stereo not given) | 21.6%
Cc1cc(=O)[nH]c(=S)[nH]1 | 0.3%
O=Cc1ccc(OCc2cn3ccccc3n2)cc1 | -3.57%
O=C1c2ccccc2NC(c2ccccn2)N1NS(=O)(=O)c1ccccc1 (stereo not given) | 5.35%
O=C(CN1CCCCC1)Nc1ccccc1Cl | -5.94%

SMILES | inhibition
COc1ccc(CCn2nnnc2C(c2ccccc2)N2CCN(C)CC2)cc1OC (stereo not given) | 82.9% (active)
Cc1ccc(OCC(=O)NC(C)c2ccccc2)c([N+](=O)[O-])n1 (stereo not given) | 7.44%
S=C(Nc1ccc2c(c1)OCO2)N1CCCC1 | -2.2%
O=C(Nc1ccccc1)N1CCN(Cc2ccccc2)CC1 | 77.4% (active)
CC(C)Nc1nnc(SCC(=O)/C=C2\N(C)c3ccccc3C2(C)C)s1 | 0.42%
Cn1c(-c2ccco2)nc2cc3ccccc3cc21 | 75.6% (active)
COCCCNCC(=O)Nc1sc(C)c(C)c1C(=O)OC | 78.7% (active)
COc1ccc(OC(C)C(=O)NCCc2nc3ccccc3[nH]2)cc1 (stereo not given) | 4.28%
CN1CCN(C(CNS(=O)(=O)c2cccs2)c2cccnc2)CC1 (stereo not given) | -2.11%
CNC(=O)NC(=O)CSc1nnc(-c2ccc(F)cc2)n1CC1CCCO1 (stereo not given) | -19.5%
CC(C)c1cc(C(=O)O)n[nH]1 | 65.1%
COc1ccc(C(=O)Nc2cccnc2)cc1C(=O)Nc1cccnc1 | 2.89%
Cc1ccc(CN2CCN(Cc3ccc(OCCO)cc3)CC2CCO)o1 (stereo not given) | -4.12%
Cc1nc(SCC(=O)Nc2cc(C)on2)c2c3c(sc2n1)CCCC3 | -9.48%
COc1ccc(-c2csc(Cc3nc(O)cs3)n2)cc1 | -15.6%
O=C(COc1ccccc1)NCCc1nc2ccccc2[nH]1 | -2.28%
COCn1c(COc2ccccc2)nc2ccccc21 | 0.06%
N/C(=N\OC(=O)Cc1ccccc1[N+](=O)[O-])c1ccc(Br)cc1 | 93.1% (active)
FC(F)(F)c1nc(-c2ccccc2)ncc1-c1nnnn1-c1ccccc1 | 13.7%
COc1ccc(-n2nc(C(=O)Nc3cc(OC)c(OC)c(OC)c3)c3ccccc3c2=O)c(OC)c1 | 2.29%
COc1ccc(C(=O)O/N=C(\N)Cc2ccc(Cl)cc2Cl)cc1OC | -16.2%
CCN(CC)CC(=O)Nc1sc2c(c1C(=O)c1ccccc1C)CCC2 | -10.9%
O=C(CN1C(=O)NC2(CCCCCC2)C1=O)NC1CC1 | 8.5%
COc1cc(OC)c(/C=N/NC(=O)c2ccc([N+](=O)[O-])cc2)cc1Br | 5.09%
COc1ccc(C(c2nnnn2Cc2cccs2)N2CCN(c3ccccc3)CC2)cc1OC (stereo not given) | -7.19%
